Molecules are shown by their SMILES. Screen size: about 1,300 compounds; about 980 (75%) were called active. Not shown: some 4% with an inconclusive outcome. The list shows a part of the results. Values without a mark were called inactive.

Sequence of Sulfhydryl oxidase 1 (Homo sapiens) (O00391 whole entry, looked up): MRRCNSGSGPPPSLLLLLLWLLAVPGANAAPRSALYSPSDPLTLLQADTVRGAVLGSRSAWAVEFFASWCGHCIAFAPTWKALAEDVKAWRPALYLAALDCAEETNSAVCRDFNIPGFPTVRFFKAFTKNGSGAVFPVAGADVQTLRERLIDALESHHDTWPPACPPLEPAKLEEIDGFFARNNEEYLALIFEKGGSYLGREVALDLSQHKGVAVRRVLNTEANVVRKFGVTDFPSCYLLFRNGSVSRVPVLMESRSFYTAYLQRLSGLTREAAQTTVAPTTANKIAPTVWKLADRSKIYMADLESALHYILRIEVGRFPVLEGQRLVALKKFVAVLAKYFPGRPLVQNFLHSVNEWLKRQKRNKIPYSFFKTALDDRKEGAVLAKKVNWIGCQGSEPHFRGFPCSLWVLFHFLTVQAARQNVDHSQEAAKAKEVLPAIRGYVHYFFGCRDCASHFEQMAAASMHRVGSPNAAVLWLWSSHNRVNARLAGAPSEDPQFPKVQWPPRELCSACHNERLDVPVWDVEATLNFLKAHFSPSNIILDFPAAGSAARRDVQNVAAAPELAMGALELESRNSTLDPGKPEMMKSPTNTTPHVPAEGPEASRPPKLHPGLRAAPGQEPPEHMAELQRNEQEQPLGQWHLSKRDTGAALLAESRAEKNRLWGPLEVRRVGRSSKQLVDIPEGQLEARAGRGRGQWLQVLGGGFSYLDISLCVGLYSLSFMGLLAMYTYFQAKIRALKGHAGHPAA

This experiment has as its target Sulfhydryl oxidase 1 (Homo sapiens) (UniProt O00391). Description: QSOX1 enzyme inhibitors, primary screen, biochemical, HyperBlu H2O2 luminescence, HTS (AID 1347420). Further: values above 100% were filed as inconclusive. The following applies: recombinant QSOX1, HyperBlu H2O2 luminescence; at 12.5 µM; stronger effect = higher value; active = any value above zero.
Regarding `NC(Cc1ccc(Cl)cc1)C(=O)O` (stereo unspecified), the inhibition – broadly, the drop in the measured response relative to a control, in per cent – is 6.1% (active).
For `COc1ccc(C2CNC(=O)C2)cc1OC1CCCC1` (stereo unspecified), the inhibition was 5.2% (active).
With `Cc1cccc(/C=C/c2ccccc2)n1` the figure was 3.6% (active).
Under `COc1ccc(NC(=O)c2ccc(-c3ccc(-c4noc(C)n4)cc3C)cc2)cc1N1CCN(C)CC1` stands 3.7% (active).
As to `CN(C)CCCC1(c2ccc(F)cc2)OCc2cc(C#N)ccc21` (stereo unspecified), the inhibition is 8.6% (active).
With `CC[N+](CC)(CC)CC` the figure was -0.4%; with `NC(N)=NC(N)=Nc1cccc(Cl)c1`, 25.1% (active).
For `CC(=O)SC1CC2=CC(=O)CC[C@]2(C)C2CC[C@@]3(C)C(CC[C@@]34CCC(=O)O4)C12` (stereo partly specified), the inhibition was 5.4% (active).
With `CC(=O)[C@@]1(O)CC[C@H]2[C@@H]3CCC4=CC(=O)CC[C@]4(C)[C@H]3CC[C@@]21C` the figure was 0.7% (active); with `CSC(=N)N`, 14.1% (active).
With `NC(=O)N1c2ccccc2C=Cc2ccccc21` the figure was 12.3% (active); with `CN1CCc2cc(NC(=O)Nc3cccnc3)ccc21`, 16.5% (active).
As for `N=S(=O)([O-])Cc1noc2c1C=C[C+]=C2`, the inhibition was 9.3% (active).
`CNC[C@H](O)c1cccc(O)c1`: the inhibition was 17% (active).
Under `Nc1ccn([C@@H]2O[C@H](CO)[C@@H](O)C2O)c(=O)n1` (stereo partly specified) stands -7%.
Take `Nc1ccc(N2C(=O)c3ccccc3C2=O)c(Cl)c1`: the inhibition was 7.7% (active).
With `CN1C[C@H](C(=O)N[C@]2(C)O[C@@]3(O)[C@@H]4CCCN4C(=O)[C@H](Cc4ccccc4)N3C2=O)C[C@@H]2c3cccc4[nH]cc(c34)C[C@H]21` the figure was 50.6% (active); with `Nc1ccc(-c2ccc3ccccc3n2)cc1`, 54.7% (active).
For the compound `NCC(O)c1ccc(O)c(O)c1` (stereo unspecified), the inhibition was 43.6% (active).
On to `O=C(Nc1ccncc1)c1cc([N+](=O)[O-])ccc1Cl`, for which the inhibition was 41.9% (active).
Turning to `O=C1C(SCCO)=C(SCCO)C(=O)c2ccccc21`, the inhibition was 66.7% (active).
With `N[C@H](C(=O)O)c1cc(O)cc(O)c1` the figure was 5.6% (active); with `O=c1[nH]c(=S)[nH]c(-c2ccccc2)c1Cc1c(O)ccc2ccccc12`, 55.9% (active).
With `CCCCCCC/C=C\CCCCCCCCC(=O)O` the figure was 11% (active); with `CC(=O)[C@]1(O)Cc2c(O)c3c(c(O)c2[C@@H](O[C@H]2C[C@H](N)[C@H](O)[C@H](C)O2)C1)C(=O)c1ccccc1C3=O`, 50.8% (active); with `COc1cc(C(O)C(=O)O)ccc1O` (stereo unspecified), 12.1% (active).
As for `CC(N=C(NC#N)Nc1ccncc1)C(C)(C)C` (stereo unspecified), the inhibition is -10.9%.
Regarding `c1ccc(C(NCc2cccnc2)(c2ccccc2)c2ccccc2)cc1`, the inhibition was 2.5% (active).
Take `O=P(O)(O)C(Cl)(Cl)P(=O)(O)O`: the inhibition was -4.1%.
On to `CN1CCC(=C2c3ccccc3CC(=O)c3sccc32)CC1`, for which the inhibition is 6.3% (active).
Under `N=C(N)SCCc1ccc(CCSC(=N)N)cc1` stands 9% (active).
For the compound `C[C@]12CC[C@@H]3c4ccc(O)cc4C[C@@H](CCCCCCCCCS(=O)CCCC(F)(F)C(F)(F)F)[C@H]3[C@@H]1CC[C@@H]2O` (stereo partly specified), the inhibition was 22.3% (active).
Consider `CC#CCOC(=O)c1c(C)nc2sc3c(c2c1N)CCC(O)C3` (stereo unspecified), for which the inhibition is -4.2%.
Turning to `C=CCn1c(=O)c2c(nc(-c3ccc(S(=O)(=O)O)cc3)n2C)n(C)c1=O`, the inhibition is 1.4% (active).
For the compound `CN(C)CCCc1cc(C(=O)Nc2ccc(-c3ccncc3)cc2)ccc1O`, the inhibition is 14.6% (active).
With `CC1CNCCN1S(=O)(=O)c1cccc2cnccc12` (stereo unspecified) the figure was 37.4% (active); with `CCCn1c(=O)c2[nH]c(-c3ccc(OCC(=O)NCCN)cc3)nc2n(CCC)c1=O`, -3.6%.
In the case of `O=C1O/C(=C/Br)CCC1c1cccc2ccccc12` (stereo unspecified), the inhibition was -10.8%.
As for `Nc1ncn([C@@H]2O[C@H](CO)[C@H](O)C2O)c(=O)n1` (stereo partly specified), the inhibition was 21.3% (active).
As to `CCC1(O)CC2CN(CCc3c([nH]c4ccccc34)[C@@](C(=O)OC)(c3cc4c(cc3OC)N(C)C3[C@]45CCN4CC=C[C@@](CC)([C@@H](OC(C)=O)[C@]3(O)C(=O)OC)[C@H]45)C2)C1` (stereo partly specified), the inhibition was 18.8% (active).
With `CN(C)CC/C=C1\c2ccccc2COc2ccccc21` the figure was 5% (active); with `Fc1cccc(/C=N/N=C/c2cccc(F)c2)c1`, -1.8%; with `CCCNC(C)C(=O)Nc1ccccc1C` (stereo unspecified), 3.1% (active).
Under `NC/C=C/C(=O)O` stands 1.4% (active).
Under `COc1cc(CC(=O)O)ccc1O` stands 4.4% (active); under `c1ccc2c(c1)CC(N1CCN(c3cccc4c3OCCO4)CC1)C2`, 10.4% (active).
Turning to `CCC(=O)N1CCN(C(=O)c2ccccc2)CC1`, the inhibition was 3.1% (active).
As to `COc1cccc2c1[C@@H]1CN(CCCCn3c(=O)[nH]c4c(sc5ncc(-c6ccccc6)nc54)c3=O)C[C@@H]1CO2`, the inhibition is 47% (active).
On to `COc1cc2c(CCNC(C)=O)c[nH]c2cc1Cl`, for which the inhibition is 14.3% (active).
Consider `Nc1ncnc2n[nH]c(Nc3ccc(F)cc3)c12`, for which the inhibition was 81.8% (active).
In the case of `CN(C)CCOC(=O)COc1ccc(Cl)cc1`, the inhibition was 2.2% (active).
